Here are results for twelve sequences from publication PMC5700166.

Common to all, as to test: protein-binding microarray (PBM); PBM: ~300 nM protein, 6 mM HEPES pH 7.8, 80 mM KCl, 0.5 mM EDTA, 0.5 mM EGTA, 6% glycerol, 35 ng/ul poly-dIdC, 1% milk, 1 h, room temperature; Ap Aiptasia and Nv Nematostella (sea anemones) / Co Capsaspora / Aq Amphimedon (sponge) / Dm Drosophila / Hu human; RHD is the Rel homology domain; high values mean tight binding
Details in all cases: dsDNA, one strand shown

In one test the target is T1, GST-Ap-NF-kB RHD (Exaiptasia pallida (Aiptasia), UniProt A0A913YAJ5 2-422).
T1 sequence: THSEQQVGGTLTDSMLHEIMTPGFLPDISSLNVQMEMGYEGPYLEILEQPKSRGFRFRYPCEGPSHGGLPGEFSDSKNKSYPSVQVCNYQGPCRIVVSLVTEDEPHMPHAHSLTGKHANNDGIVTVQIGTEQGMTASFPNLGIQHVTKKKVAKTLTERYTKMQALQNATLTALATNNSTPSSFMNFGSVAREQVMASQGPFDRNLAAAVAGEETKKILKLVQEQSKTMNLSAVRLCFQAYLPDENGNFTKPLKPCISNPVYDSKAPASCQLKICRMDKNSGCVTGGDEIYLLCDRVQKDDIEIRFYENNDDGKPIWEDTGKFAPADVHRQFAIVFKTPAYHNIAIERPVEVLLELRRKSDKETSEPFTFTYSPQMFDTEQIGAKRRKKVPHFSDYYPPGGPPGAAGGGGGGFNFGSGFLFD

The target in test [1] is T2, GST-Nv-NF-kB (Cys allele) (Nematostella vectensis, UniProt E5G601 2-411).
T2 sequence: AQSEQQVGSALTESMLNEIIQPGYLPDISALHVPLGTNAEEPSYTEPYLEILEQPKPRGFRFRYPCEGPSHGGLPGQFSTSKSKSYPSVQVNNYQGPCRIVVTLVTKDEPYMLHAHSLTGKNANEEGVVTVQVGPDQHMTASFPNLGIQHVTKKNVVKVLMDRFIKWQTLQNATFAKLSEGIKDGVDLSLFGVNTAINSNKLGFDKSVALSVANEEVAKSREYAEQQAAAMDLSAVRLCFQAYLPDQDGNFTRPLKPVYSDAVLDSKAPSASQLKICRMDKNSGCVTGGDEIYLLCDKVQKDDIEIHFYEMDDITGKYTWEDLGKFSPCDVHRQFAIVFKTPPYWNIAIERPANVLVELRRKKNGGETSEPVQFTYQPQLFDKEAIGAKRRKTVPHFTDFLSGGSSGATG

The target of test [2] is T3, GST-Nv-NF-kB (Ser allele) (Nematostella vectensis, UniProt A7UNT2 2-411).
T3 sequence: T2 sequence with Q21R, C66S, S207N, E215Q, V217A, E225K, A268E, D399E

For another test, the target named is T4, GST-Co-NF-kB (Capsaspora owczarzaki, UniProt F1ARL5 200-546).
T4 sequence: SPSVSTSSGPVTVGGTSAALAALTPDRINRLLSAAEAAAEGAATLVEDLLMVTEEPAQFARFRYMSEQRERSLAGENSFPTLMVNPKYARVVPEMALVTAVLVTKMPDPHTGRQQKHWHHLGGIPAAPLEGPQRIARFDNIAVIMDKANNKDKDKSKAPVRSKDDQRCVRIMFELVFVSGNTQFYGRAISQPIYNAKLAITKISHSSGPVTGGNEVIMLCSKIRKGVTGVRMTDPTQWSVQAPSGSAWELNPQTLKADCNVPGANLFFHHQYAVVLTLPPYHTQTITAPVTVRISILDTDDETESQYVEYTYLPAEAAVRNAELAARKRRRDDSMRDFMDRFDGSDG

A further test addresses T5, GST-Dm-Relish (Drosophila melanogaster, UniProt Q94527 99-473).
T5 sequence: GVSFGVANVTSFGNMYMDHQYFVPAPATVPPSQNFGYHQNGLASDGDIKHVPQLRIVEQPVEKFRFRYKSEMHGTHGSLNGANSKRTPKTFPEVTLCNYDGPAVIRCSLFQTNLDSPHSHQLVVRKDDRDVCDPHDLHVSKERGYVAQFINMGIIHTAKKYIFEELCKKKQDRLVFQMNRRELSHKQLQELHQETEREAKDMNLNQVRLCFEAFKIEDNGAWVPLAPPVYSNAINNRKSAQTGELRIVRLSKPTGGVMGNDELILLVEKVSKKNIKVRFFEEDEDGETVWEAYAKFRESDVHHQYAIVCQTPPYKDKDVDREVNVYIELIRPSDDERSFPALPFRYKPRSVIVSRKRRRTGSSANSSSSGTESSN

In another test the target is T6, GST-Aq-NF-kB (Amphimedon queenslandica, UniProt A9Y5G7 2-389).
T6 sequence: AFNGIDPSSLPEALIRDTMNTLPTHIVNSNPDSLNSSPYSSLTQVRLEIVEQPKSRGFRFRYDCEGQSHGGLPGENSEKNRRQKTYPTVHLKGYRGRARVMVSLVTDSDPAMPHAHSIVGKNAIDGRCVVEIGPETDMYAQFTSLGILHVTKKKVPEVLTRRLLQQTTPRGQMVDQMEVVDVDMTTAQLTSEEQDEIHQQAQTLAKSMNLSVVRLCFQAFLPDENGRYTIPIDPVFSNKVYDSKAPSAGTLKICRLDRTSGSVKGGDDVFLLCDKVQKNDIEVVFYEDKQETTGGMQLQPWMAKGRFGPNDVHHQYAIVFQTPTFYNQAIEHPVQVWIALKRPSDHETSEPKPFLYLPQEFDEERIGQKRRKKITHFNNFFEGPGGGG

Another test has as its target GST-Hu-p50 (Homo sapiens, UniProt P19838 7-356).

Changes are numbered by the printed parent chain.

GST-Hu-p50, sequence (P19838 7-356): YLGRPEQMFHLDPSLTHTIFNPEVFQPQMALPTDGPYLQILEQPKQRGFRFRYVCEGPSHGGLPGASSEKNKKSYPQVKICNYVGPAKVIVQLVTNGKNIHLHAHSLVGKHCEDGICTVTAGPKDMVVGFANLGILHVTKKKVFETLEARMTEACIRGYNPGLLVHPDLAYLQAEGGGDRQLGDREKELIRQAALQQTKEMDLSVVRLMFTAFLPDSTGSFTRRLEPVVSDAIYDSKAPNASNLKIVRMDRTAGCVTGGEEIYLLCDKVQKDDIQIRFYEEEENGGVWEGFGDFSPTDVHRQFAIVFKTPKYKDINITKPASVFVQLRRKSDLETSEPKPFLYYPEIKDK

“CCGATTAACATCAGGGCTTCCCCTGATGTTAATCGGGTCTTGATTCGCTTGACGCTGCTG”: the binding signal in the test with GST-Ap-NF-kB RHD is 9.17 z-score; in test [1] it was 10.8 z-score; in test [2], 8.58 z-score; with GST-Co-NF-kB it was 4.03 z-score; with GST-Dm-Relish, 10.4 z-score; with GST-Aq-NF-kB, 9.48 z-score. This sequence showed a binding signal with GST-Hu-p50 of 6.74 z-score.

Take “CCGATTAACATCAGGGGATGTGCTGATGTTAATCGGGTCTTGATTCGCTTGACGCTGCTG”: the binding signal with GST-Ap-NF-kB RHD came to 3.15 z-score; in test [1], 3.45 z-score; in test [2] it was 5.32 z-score; with GST-Co-NF-kB it was 1.81 z-score; with GST-Dm-Relish it was 1.41 z-score; with GST-Aq-NF-kB, 2.79 z-score. Further, the binding signal with GST-Hu-p50 came out at 3.33 z-score.

Consider “CCGATTAACATCAGCAAATTCCCTGATGTTAATCGGGTCTTGATTCGCTTGACGCTGCTG”, for which the binding signal with GST-Ap-NF-kB RHD was 3.17 z-score; in test [1] it was 5.15 z-score; in test [2], 5.81 z-score; with GST-Co-NF-kB, 2.77 z-score; with GST-Dm-Relish it was 4.19 z-score; with GST-Aq-NF-kB it was 4.34 z-score. The sequence also showed a binding signal in the test with GST-Hu-p50 of 4.19 z-score.

For the sequence “CCGATTAACATCAATTTCCCACCTGATGTTAATCGGGTCTTGATTCGCTTGACGCTGCTG”, the binding signal with GST-Ap-NF-kB RHD was determined as 2.39 z-score; in test [1], 3.38 z-score; in test [2], 3.89 z-score; with GST-Co-NF-kB, 2.84 z-score; with GST-Dm-Relish it was 1.17 z-score; with GST-Aq-NF-kB, 2.26 z-score. The same sequence showed a binding signal with GST-Hu-p50 of 2.74 z-score.

With “CCGATTAACATCAGGGGAAAAACTGATGTTAATCGGGTCTTGATTCGCTTGACGCTGCTG”, the binding signal with GST-Ap-NF-kB RHD was 6.41 z-score; in test [1], 8.02 z-score; in test [2], 10.3 z-score; with GST-Co-NF-kB, 9.24 z-score; with GST-Dm-Relish it was 9.62 z-score; with GST-Aq-NF-kB, 6.72 z-score. This sequence also returned a binding signal in the test with GST-Hu-p50 of 6.32 z-score.

Turning to “CCGATTAACATCACGGATTCCCCTGATGTTAATCGGGTCTTGATTCGCTTGACGCTGCTG”, the binding signal with GST-Ap-NF-kB RHD stood at 8.74 z-score; in test [1], 9.07 z-score; in test [2], 9.24 z-score; with GST-Co-NF-kB, 6.61 z-score; with GST-Dm-Relish, 8.89 z-score; with GST-Aq-NF-kB, 6.68 z-score. The sequence further registered a binding signal with GST-Hu-p50 of 6.26 z-score.

Regarding “CCGATTAACATCAAAAATCCCCGTGATGTTAATCGGGTCTTGATTCGCTTGACGCTGCTG”, the binding signal with GST-Ap-NF-kB RHD is 9.77 z-score; in test [1], 10.8 z-score; in test [2], 11.1 z-score; with GST-Co-NF-kB it was 6.22 z-score; in the test with GST-Dm-Relish it was 10.1 z-score; with GST-Aq-NF-kB it was 8.1 z-score. Further, the binding signal with GST-Hu-p50 was determined as 7.67 z-score.

“CCGATTAACATCAAACTTCCCCATGATGTTAATCGGGTCTTGATTCGCTTGACGCTGCTG”: the binding signal was found to be 6.34 z-score in the test with GST-Ap-NF-kB RHD; 7.12 z-score in test [1]; 7.9 z-score in test [2]; 7.04 z-score with GST-Co-NF-kB; 5.5 z-score with GST-Dm-Relish; 6.28 z-score with GST-Aq-NF-kB. This sequence had a binding signal in the test with GST-Hu-p50 of 5.87 z-score.

Turning to “CCGATTAACATCAGGGAATCACATGATGTTAATCGGGTCTTGATTCGCTTGACGCTGCTG”, the binding signal with GST-Ap-NF-kB RHD came to 1.95 z-score; in test [1] it was 2.66 z-score; in test [2] it was 2.47 z-score; with GST-Co-NF-kB, 2.22 z-score; with GST-Dm-Relish, 9.15 z-score; with GST-Aq-NF-kB it was 3.28 z-score. This sequence also gave a binding signal with GST-Hu-p50 of 1.14 z-score.

As for “CCGATTAACATCACGGGGAATTATGATGTTAATCGGGTCTTGATTCGCTTGACGCTGCTG”, the binding signal in the test with GST-Ap-NF-kB RHD came to 7.23 z-score; in test [1], 8.96 z-score; in test [2] it was 9.51 z-score; with GST-Co-NF-kB it was 8.2 z-score; with GST-Dm-Relish, 6.78 z-score; in the test with GST-Aq-NF-kB, 6.42 z-score. The binding signal with GST-Hu-p50 was 6.24 z-score.

Regarding “CCGATTAACATCACCGGGGATAGTGATGTTAATCGGGTCTTGATTCGCTTGACGCTGCTG”, the binding signal with GST-Ap-NF-kB RHD turned out to be 3.55 z-score; in test [1], 2.68 z-score; in test [2], 3.34 z-score; in the test with GST-Co-NF-kB it was 3.83 z-score; with GST-Dm-Relish it was 2.1 z-score; with GST-Aq-NF-kB, 1.82 z-score. The binding signal with GST-Hu-p50 worked out at 2.98 z-score.

“CCGATTAACATCAAAAAATTCCCTGATGTTAATCGGGTCTTGATTCGCTTGACGCTGCTG”: the binding signal in the test with GST-Ap-NF-kB RHD came out at 6.84 z-score; in test [1], 10.3 z-score; in test [2], 9.33 z-score; with GST-Co-NF-kB it was 5.79 z-score; with GST-Dm-Relish it was 8.53 z-score; in the test with GST-Aq-NF-kB it was 8.5 z-score. In the test with GST-Hu-p50, this sequence gave a binding signal of 6.48 z-score.
